# PRMT1 inh = inhibitors of human PRMT1 | Q99873 | recombinant PRMT1, activity-based probe fluorescence polarization | inhibition, % at 2.79 µM | actives 1.3% (n = 370,000) | AID 652257;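 active = inhibition above about 21% made by adding two undisclosed values, limit read from the data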
# ALR inh = inhibitors of human sulfhydryl oxidase ALR; purified ALR, DTT oxidation, H2O2 HRP-luminol luminescence; inhibition, % (test concentration not listed); actives 3.8% (n = 290,000);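 active = mean replicate inhibition above about 79%, with every replicate also reaching it, limit read from the data; inconclusive = only one of the two criteria met; inactive = mean below limit and not every replicate reaching it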
# Target sequence (P55789 whole entry, looked up): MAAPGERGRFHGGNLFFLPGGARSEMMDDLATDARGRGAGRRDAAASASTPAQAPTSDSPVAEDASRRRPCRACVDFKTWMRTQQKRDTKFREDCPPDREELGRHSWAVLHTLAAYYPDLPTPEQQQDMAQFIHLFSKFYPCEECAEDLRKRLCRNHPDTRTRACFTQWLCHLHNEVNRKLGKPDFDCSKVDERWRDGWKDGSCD
# ABHD5-PLIN5 inh = blocks binding of human ABHD5 to perilipin-5. inhibition, % at 4 µM. Q00G26+Q8WTS1. Split G. princeps luciferase complementation, luminescence, 4 h. actives 0.78% (n = 360,000). AID 602281;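 active = inhibition above the mean inhibition across every tested compound plus 3 SD, cut at about 22% in these data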;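 note: 0% = DMSO only wells and the 100% control is not disclosed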
# LANA-H2B inh = blocks KSHV LANA binding to histone H2A/H2B; inhibition, % (concentration not given with the values); cell-free LANA-H2A/H2B peptide, fluorescence polarization; actives 0.6% (n = 320,000); Q9QR71; in the data active = inhibition mostly above about 10%, no sharp cut-off; inactive = mostly below about 6.7%
# rCAG RNA binder = r(CAG) repeat RNA binding | TO-PRO-1 dye displacement fluorescence | actives 1.3% (n = 370,000) | inhibition, % at 3 µM | AID 651821;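 active = inhibition above the plate cutoff, the mean of all test compounds on that plate plus 3 SD, cut at about 35% in these data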;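 note: 0% = DMSO alone and 100% = 100 µM mitoxantrone as full dye displacement; higher means more dye released from RNA so lower well fluorescence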
# Rtt109 Vps75 = inhibitors of Candida albicans Rtt109/Vps75 histone acetyltransferase. Q5AAJ8. purified Rtt109/Vps75, ThioGlo CoA-SH fluorescence, 4 h. inhibition, % at 34.9 µM. actives 0.16% (n = 330,000);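 active = inhibition of at least 50% in every replicate; inconclusive = best replicate reaches 50% inhibition but some replicates fall short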
# Target sequence (Q5AAJ8 whole entry, looked up): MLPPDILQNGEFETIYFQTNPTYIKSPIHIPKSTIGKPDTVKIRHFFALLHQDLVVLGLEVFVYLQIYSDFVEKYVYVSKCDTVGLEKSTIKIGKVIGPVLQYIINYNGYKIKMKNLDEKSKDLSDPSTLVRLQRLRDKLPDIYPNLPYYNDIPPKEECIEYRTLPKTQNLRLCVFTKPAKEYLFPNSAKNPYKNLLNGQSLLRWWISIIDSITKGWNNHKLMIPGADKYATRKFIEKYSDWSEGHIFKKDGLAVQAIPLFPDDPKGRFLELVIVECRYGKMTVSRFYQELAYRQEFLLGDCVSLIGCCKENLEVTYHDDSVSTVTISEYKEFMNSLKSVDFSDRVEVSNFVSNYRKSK
# * marks the source's active call; other numbers are inactive results; ? = inconclusive; · = no result given; + = active, no number; ! = not active in a repeat. A selection: hits, their analogues and other compounds. The true share with any hit is near 5.9%.
SMILES,PRMT1 inh,ALR inh,ABHD5-PLIN5 inh,LANA-H2B inh,rCAG RNA binder,Rtt109 Vps75
Cc1cc(Br)cn2c(Cc3ccccc3)c(-c3cccc(Cl)c3)nc12,9,·,-3,·,13,·
O=C(O)c1cccc2cccc(-c3c4ccc(=O)c(O)c-4oc4c(O)c(O)ccc34)c12,32*,·,6,·,92*,7
C[C@H]1[C@@H](NCc2cccs2)CC[C@@]23CCCN2C(=O)CCC[C@@H]13,0,·,·,·,·,·
COc1cc(CNc2ccc3[nH]c(=O)[nH]c3c2)ccc1OCc1ccc(F)cc1,12,89*,-2,6,3,-5
CCN(CC)C(=O)CNc1nnnn1-c1ccccc1,-5,·,·,·,2,·
COc1cc(/C=C(\C#N)C(=O)N2CCc3ccccc32)ccc1O,1,100*,9,-2,3,8
CCN(CC)c1ccc(NC(=O)COc2ccc(-n3cnnn3)cc2)cc1,-3,99*,-4,0,1,-1
Cc1cccc(C(=O)NN2C(=O)C3C(c4ccccc4)C=CC(c4ccccc4)C3C2=O)c1 (centres undefined),1,·,-4,-1,9,11
O=C(CC1c2ccccc2C=C(c2ccsc2)N1c1ccc(-c2cccnc2)cc1)C1CC1 (centres undefined),0,·,-2,·,9,·
CC(C)(C)NC(=O)C(c1ccc(O)cc1)N(Cc1ccc2c(c1)OCO2)C(=O)CCl (centres undefined),1,·,-10,·,4,·
COc1ccc(/C=C(\NC(=O)c2ccc(OC)cc2)C(=O)Nc2ccc(C(=O)O)cc2)cc1,6,-9,-1,1,17,-1
COc1ccc(C=NNc2ccc(S(=O)(=O)Nc3ccccc3C(=O)O)cc2[N+](=O)[O-])c(OC)c1,·,43,2,1,·,?
Cc1cc(C)nc(SCNC(=O)c2ccc(F)cc2)n1,26*,-2,-5,5,0,-4
CC1(C)CC2CC(C)(CN2S(=O)(=O)c2ccc(F)cc2F)C1 (centres undefined),-1,-9,-13,-4,-3,-6
COc1ccc2c(c1)Sc1ccc(Cl)cc1N2,12,·,·,·,·,·
O=C(NCCN1CCC(n2c(=O)[nH]c3ccccc32)CC1)c1c(F)cccc1F,1,·,5,·,0,·
CC(=O)C1=C(C)NC(SCC(=O)c2cc(Cl)ccc2Cl)=C(C#N)C1c1ccco1 (centres undefined),18,-7,22*,-4,24,24
CC(=O)Nc1ccc(SCC(=O)Nc2ccccc2-c2ccccc2)cc1,7,98*,-4,0,-7,2
COc1cccc(OCC(O)CN2CCN(c3ccccc3)CC2)c1 (centres undefined),0,96*!,7,1,-10,-3
COc1cccc(CNc2ccc(S(N)(=O)=O)cc2)c1OC,-1,0,-1,-6,0,-5
CC(=O)N(C)c1ccc(N=Cc2cc3c(cc2[N+](=O)[O-])OCO3)cc1,-1,22,-33,8,7,3
COc1cc(NC(=O)CCn2c(=S)[nH]c3ccccc3c2=O)cc(OC)c1OC,-1,·,-7,·,4,·
COc1ccc(N2C(=O)CSC2c2ccccc2)cc1 (centres undefined),5,97*,2,2,0,-3
O=C(N1CCCCC1)N1CCN(c2ccc(Cl)cc2)CC1,1,98*,-4,6,-6,-8
Cc1cc(C(=O)C(=O)O)c(C)n1-c1ccc(Cl)c(Cl)c1,1,95*,-3,1,7,4
SMILES,PRMT1 inh,ALR inh,ABHD5-PLIN5 inh,LANA-H2B inh,rCAG RNA binder,Rtt109 Vps75
COc1cccc(NC(=O)c2ccc(NC(=O)C(C)(C)C)cc2)c1,2,5,3,0,-1,2
O=C(CCN1C(=O)S/C(=C\c2ccc(Cl)cc2)C1=O)Nc1ccc(C(=O)O)cc1,1,3,-4,-3,-1,-1
Oc1ccc(CCNc2c3ccccc3nc3ccccc23)cc1O,12,99*,-5,14*,14,-8
Cc1cccc(NC(=O)CSc2nc3ccccc3c(=O)n2C)c1,0,·,-3,-1,0,-5
CCN(CC)CCNC(=O)CS(=O)Cc1nc(-c2ccccc2Cl)oc1C (centres undefined),4,99*,-2,9,0,-9
O=C(NCc1ccccc1Cl)C1CCCN(S(=O)(=O)c2cnc[nH]2)C1 (centres undefined),7,94*,5,-5,0,-1
c1ccc2c(c1)nnn2CNc1nccs1,2,99*,-4,-9,1,-7
CCOc1ccc(NC(=S)NCCCN2CCN(C3CCCCC3)CC2)cc1,-4,-1,2,+,-7,7
CNC(=O)N(O)C1N(/N=C/c2ccc(N(C)C)cc2)C(=S)SC1(C)C (centres undefined),-3,99*,3,-2,0,-4
COC(=O)[C@]12C[C@H](CC(=O)NCc3ccccc3)C(=O)N(CCc3ccc(OC)c(OC)c3)C1=C[C@H](C(C)C)O[C@@H]2C1CC1,2,·,·,·,3,·
Cc1cccnc1NC1CCCCC1,-2,0,-1,0,-2,-8
CCOC(=O)C(C)/C(C)=N/NC(N)=S (centres undefined),3,96*,-6,0,-3,-2
O=c1ccn([C@@H]2O[C@H](CNCc3cccn3-c3ccncc3)[C@@H](O)[C@H]2O)c(=O)[nH]1,-3,·,1,·,1,·
Cc1ccccc1-c1ccc2c(c1)[C@@H]1C[C@H](N(C)S(=O)(=O)c3ccc(Cl)cc3)[C@H]([C@H](C)O)CN1CC2,-4,·,·,·,6,·
Cc1ccc(Cl)cc1NC(=O)N(C)CCOC(=O)Nc1cccc(Cl)c1,-1,·,·,·,2,·
O=C(C1CCCC1)N1CCCC(Nc2ccc(F)cc2)C1 (centres undefined),1,99*,4,-1,-4,-21
N=c1c2c(-c3ccccc3)c(-c3ccccc3)n(CCc3ccccc3)c2ncn1C1CCC(O)CC1 (centres undefined),1,·,·,·,10,·
CC(C)c1c(C(=O)N/N=C/c2ccccc2OCc2c(F)cccc2Cl)nnn1-c1nonc1N,0,0,0,-3,3,8
Cc1ccc(S(=O)(=O)NC(C)C(c2cccs2)N2CCN(c3ccccc3)CC2)cc1 (centres undefined),2,·,-1,1,3,7
COc1cc(CN2C[C@@H](CO)O[C@@H](n3cnc4c(NC(C)C)ncnc43)C2)cc(OC)c1OC,-3,·,-6,·,0,·
CCn1c(CSc2nnc(-c3cccnc3)n2-c2ccccc2C)nc2cc(C(=O)O)ccc21,·,-69,·,18*,·,·

# Screening results: PubChem, several laboratories
